High-throughput results from PubChem BioAssay.
Rows were chosen to be rich in hits. Some 6.5% of all compounds tested hit in one or more screens of this group.
TGFb inhibitor: TGF-b pathway inhibition | Potency, µM (series often up to 46.1 µM), usual class: inhibitors | HepG2 CAGA-GFP TGF-b/SMAD3 reporter, GFP fluorescence, 18 h; TGF-beta stimulated, 500 pg/mL final | 410,000 tested, 1.2% active; further: nearly all actives have a fitted effect of over 65% in size
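Per well, imaged GFP fluorescence of HEPG2 CAGA-GFP cells gives the signal; cells get compound, then TGF-beta (500 pg/mL final), 18 h at 37 degrees C; %Activity versus -TGF-beta and +DMSO controls.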
HT1080 IDH1KD tx: kills HT-1080 cells with IDH1 knockdown. HT-1080 IDH1 knockdown viability, ATP luminescence, 48 h. Potency, µM (series often up to 46.1 µM), hits mostly cytotoxic. 360,000 tested, 2% active. AID 686971
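IDH1KD HT-1080 cells, 750/well, RPMI + 5% FBS; compound pinned after 2 h settling; 48 h, 37 °C; CellTiter-Glo luminescence; % activity normalised to DMSO and no-cell wells; curves fitted, classed by r2 and efficacy.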
Giardia killer: Giardia lamblia killing; Giardia lamblia trophozoite viability; activity change, % at 7.66 µM, hits read low; 340,000 tested, 0.15% active; AID 540267; in the data active means activity change below about -80%; inconclusive means between about -30% and that limit;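 further: parasites exposed to compound for two days anaerobically before the ATP read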
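Luminescence from cellular ATP indicates surviving trophozoites (100 cells/well) following 48 hrs anaerobic compound treatment at 37 deg C; signal develops 15-30 min at room temperature.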
HT1080NT lethal: kills 2HG-producing HT-1080-NT fibrosarcoma cells; Potency, µM (series often up to 46.1 µM), actives largely listed as cytotoxic; AID 686970; HT-1080-NT fibrosarcoma viability, CellTiter-Glo ATP luminescence, 48 h; 360,000 tested, 1.6% active;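 further: NT is the 2HG producing partner of a matched IDH1 knockdown line; nearly all actives have a fitted effect of over 55% in size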
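Viability by CellTiter-Glo luminescence after 48 h compound exposure at 37C of HT-1080-NT cells (750/well, RPMI, 5% FBS). % activity scaled between DMSO wells and medium-only wells, then curve-fitted and categorized by curve class.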
HepG2 tox: kills HepG2 cells in TGF-b inhibitor counter-screen. HepG2 CAGA-GFP viability, ATP luminescence, 18 h. Potency, µM (titrated, usually from 46.1 µM), usual class: cytotoxic. 410,000 tested, 0.76% active
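CellTiter-Glo luminescence gave cytotoxicity after 18 hours at 37 degrees C. The cells were HepG2 CAGA-GFP in 1% FBS DMEM, stimulated with 500 pg/mL TGF-beta after compound addition. %Activity was normalised to no-cell wells (complete cell-killing) and DMSO (no toxicity), and curves were fitted and classified.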
IL1B secr inh: inflammasome signaling inhibition, IL-1 beta readout; THP-1 LPS/ATP IL-1B secretion, AlphaLISA, 16 h; active compounds read low; AID 743279; activity change, % at 57.5 µM; 360,000 tested, 4.7% active; in the data active means activity change below about -50%; inconclusive means mostly about -30% to -49%
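Secreted IL-1B measured by AlphaLISA bead assay after 16 h compound exposure of THP-1 cells; compounds (final up to 57.5 uM) added 1 h before LPS (250 ng/mL) and ATP (1.25 mM) stimulation; lower signal means less secretion.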
A number is an active result; – = inactive; ? = inconclusive; · = no result shown. Unless noted, the call rests on the fitted dose curve; in most records, active means well fitted curve in the direction sought with a large enough effect; inconclusive means small, poorly fitted or top-dose-only effect, or another doubt; inactive means no such curve, though single readings can be large; an effect the other way counts as inactive or inconclusive.

SMILES	TGFb inhibitor	HT1080 IDH1KD tx	Giardia killer	HT1080NT lethal	HepG2 tox	IL1B secr inh
Cc1ccc(C2=NN(CC(=O)NCCc3ccc(Cl)cc3)C(=O)CC2)cc1	11µM	·	·	·	–	·
NC(=O)Cn1c(=O)n(-c2ccccc2)c(=O)c2oc3ccccc3c21	–	–	–	?	–	-50
COc1ccc(Cl)cc1N(C(C)=O)c1nc(C)cc(C)c1C#N	–	–	–	–	–	–
CCc1ccc(C2=NN(c3ccc(S(N)(=O)=O)cc3)C(c3ccc(F)cc3)C2)cc1 (configuration not stated)	?	?	–	?	–	-87
Cc1cccc(Oc2sc(C(=O)c3ccccc3)c(N)c2C#N)c1C	?	–	–	–	–	-62
CCCCc1c(-c2ccccc2OC)ncn1CCc1cccc(Cl)c1	·	?	·	18.4µM	·	–
CCOc1ccc2nc3cc(N=Nc4ccc(N)nc4N)ccc3c(N)c2c1	?	–	–	–	14µM	–
O=[N+]([O-])c1ccc(O)c(/C=N/NC(=S)Nc2ccc(Cl)cc2Cl)c1	?	23.1µM	–	?	–	–
Nc1nnc(SCC(=O)NC2CCCC2)s1	–	–	–	–	–	–
CCCCn1c(SCC(=O)Nc2ccc(OC)cc2)nc2ccc(N3CCOCC3)cc2c1=O	–	–	–	–	–	?
OC1(c2ccc(Br)cc2)CCN(Cc2cccc(Br)c2)CC1	?	–	–	–	11µM	–
CC1(C)CC(=O)C=C(c2ccc(-c3ccc(OC(F)(F)F)cc3)cc2)C1=O	–	21µM	·	?	–	?
COc1cnc(-c2ccccn2)nc1Sc1c(Cl)cccc1Cl	–	7.9µM	–	16µM	–	–
COc1cccc(CNC(=O)c2nnn(CC(=O)Nc3ccc(Br)cc3)c2N)c1	?	?	–	–	–	–
COc1cccc(NC(=S)N(CCCN2CCCC2)Cc2cccn2Cc2ccc(Cl)cc2)c1	?	18µM	–	21µM	–	?
O=C(CSc1nc2[nH]c(=O)cc(O)c2s1)Nc1nncs1	–	–	–	–	–	–
O=S(=O)(Nc1cccc(Cl)c1)c1ccc2[nH]c3c(c2c1)CCCCCC3	11µM	·	·	·	20µM	·
C[C@@H]1CN([C@@H](C)CO)C(=O)c2cc(C#CC3CCCCC3)cnc2O[C@@H]1CN(C)S(=O)(=O)c1ccc(F)cc1	?	–	·	–	–	-52.7
COc1ccc(OC)c(NC(=O)CN(c2ccc(C)cc2)S(=O)(=O)c2c(C)noc2C)c1	–	–	–	–	–	–
COc1ccc2c(c1)Cc1sc(NC(=O)c3ccc(Cl)cc3)nc1-2	–	·	·	·	–	·
CCC(=O)Nc1ccc(C(=O)Cn2ncc(Cl)c(Cl)c2=O)cc1	?	?	–	–	–	-96
C=CC[C@@H](CC(=O)N(CCO)Cc1ccccc1)C(=O)NCCOC(=O)[C@@H](CC=C)Cc1ccc(F)cc1	–	–	–	–	–	–
COc1cccc(C(=O)/C=C/Nc2ccc(S(=O)(=O)Nc3cccc(C(C)=O)c3)cc2)c1	–	–	–	–	–	–
CCC(C)NC(=O)c1ccc2nc(-c3ccc(OC)c(OC)c3)c(-c3ccc(OC)c(OC)c3)nc2c1 (configuration not stated)	–	–	–	–	–	–
C/C(=C\c1ccccc1)C(=O)Nc1nc2ccc([N+](=O)[O-])cc2s1	–	–	–	–	–	–
CCN(C)c1ccc(/C=N\n2nnnc2N)cc1	–	5.17µM	–	?	–	–
COc1cc(C#Cc2c(-c3cncn3C)n(C)c3ccc(-c4cc(OC)c(OC)c(OC)c4)cc23)cc(OC)c1	?	?	?	?	–	-76
